Assay outcomes: PubChem, The Scripps Research Institute Molecular Screening Center
Rows were chosen to be rich in hits. Some 3.5% of all compounds tested hit in one or more screens of this group.
GPR151 ag = human GPR151 activation; actives 1% (n = 650,000); activation, % at 11.2 µM; PathHunter beta-arrestin GPR151 cells, luminescence; Q8TDV0; in the data active = activation above about 4.9%
FBW7 act = human FBW7 E3 ligase activation, primary screen. AlphaScreen FBW7–phospho-cyclin E peptide binding, activator screen. normalized activity (activation), % at 26.1 µM. actives 0.13% (n = 650,000). AID 1259310; in the data active = normalized activity above about 1.9%;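 also: purified mutant Fbw7 with reduced substrate affinity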
Target sequence (Q969H0 whole entry, looked up): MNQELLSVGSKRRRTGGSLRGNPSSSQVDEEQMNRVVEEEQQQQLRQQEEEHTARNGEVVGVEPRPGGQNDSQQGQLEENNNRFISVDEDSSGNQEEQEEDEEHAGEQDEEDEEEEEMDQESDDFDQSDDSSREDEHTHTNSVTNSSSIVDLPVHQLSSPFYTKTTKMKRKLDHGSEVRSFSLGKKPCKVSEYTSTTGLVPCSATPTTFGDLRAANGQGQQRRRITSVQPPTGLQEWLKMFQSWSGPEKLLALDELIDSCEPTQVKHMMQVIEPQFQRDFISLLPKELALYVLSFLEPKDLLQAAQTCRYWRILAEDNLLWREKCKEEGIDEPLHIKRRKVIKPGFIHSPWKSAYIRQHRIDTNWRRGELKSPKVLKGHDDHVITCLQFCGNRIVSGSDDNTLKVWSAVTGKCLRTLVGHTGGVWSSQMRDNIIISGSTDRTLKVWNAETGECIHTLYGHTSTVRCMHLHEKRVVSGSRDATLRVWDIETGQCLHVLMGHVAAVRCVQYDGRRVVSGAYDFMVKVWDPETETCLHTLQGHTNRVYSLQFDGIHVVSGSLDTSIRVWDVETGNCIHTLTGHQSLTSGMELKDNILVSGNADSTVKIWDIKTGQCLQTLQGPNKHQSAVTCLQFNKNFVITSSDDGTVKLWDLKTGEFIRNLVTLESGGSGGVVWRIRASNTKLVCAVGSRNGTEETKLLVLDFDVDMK
TEAD-YAP inh = TEAD-YAP interaction inhibition; inhibition, % at 9.12 µM; AID 1259422; HEK-TIYL cells, TEAD-Gal4/YAP UAS-luciferase luminescence; actives 1.4% (n = 640,000); in the data active = inhibition above about 32%
MITF primary = blocks human microphthalmia-associated transcription factor | inhibition, % at 2.6 µM | actives 0.91% (n = 650,000) | AID 1259374 | O75030 | AlphaScreen MITF homodimerization, bead proximity signal; in the data active = inhibition above about 50%
Numbers stand for hits; i = inactive; ! = not confirmed by another sample.

SMILES	GPR151 ag	FBW7 act	TEAD-YAP inh	MITF primary
Oc1c(C(Nc2ccc(F)cc2)c2ccncc2)ccc2cccnc12 (stereo not drawn)	i	i	i	61
CC1=NNC(=O)C1CCC(=O)N/N=C/c1cccc([N+](=O)[O-])c1 (stereo not drawn)	i	i	i	i
Cc1cnc(Nc2ccncc2)nc1NCc1ccccc1	i	i	40	i
COc1cccc(OCC(=O)NCc2ccccn2)c1	i	i	i	i
O=C(Nc1ccc(N2CCOCC2)cc1)c1csc(N2CCC(N3CCOCC3)CC2)n1	i	i	i	i
CN1CCN(S(=O)(=O)c2ccc3[nH]cc(C(=O)NCC4CCCO4)c(=O)c3c2)CC1 (stereo not drawn)	i	i	i	i
COC(=O)c1ccc(Nc2cc(C)nc3c(C)cc(C)cc23)cc1	i	i	48.6	i
COc1cccc(/C=N\NC(=O)c2n[nH]c3c2CCC3)c1	i	i	36	i
Cc1cc(C)cc(C(=O)NC(CC(C)C)c2nnc3n2CCN(C(=O)c2ccco2)CC3)c1 (stereo not drawn)	i	i	i	i
COCCSc1nnc(-c2cccc([N+](=O)[O-])c2)n1C	i	i	i	i
CC(=O)NCCNC(=O)c1cc(C(F)(F)F)cc(C(F)(F)F)c1	i	i	i	i
O=C(O)CCCN1C(=O)/C(=C\c2ccc(O)cc2)SC1=S	i	i	66	i
CCN(CC(=O)N1CCC(Cc2ccccc2)CC1)S(=O)(=O)c1ccc(Cl)cc1	i	i	i	i
CC1=CC2=NC(=O)/C(=C\c3cc(C)n(-c4cc(C)ccc4C)c3C)C(=N)N2O1	i	i	61	i
Cc1cc(N/N=C/c2cccc([N+](=O)[O-])c2)nc(-c2ccccc2O)n1	i	i	i	i
CNS(=O)(=O)c1cccc(C(=O)OCC(=O)c2cc(C)n(Cc3cccs3)c2C)c1	i	i	58	i
O=[N+]([O-])c1cccc2c(NS(=O)(=O)c3ccccc3)cccc12	i	i	i	i
COc1ccc(C(NC(C)=O)c2cc([N+](=O)[O-])c3cccnc3c2O)cc1 (stereo not drawn)	i	i	i	i
COc1ccc(C2Nc3ccc(C(=O)O)cc3C3C=CCC32)cc1 (stereo not drawn)	i	i	i	72.8
O=C(O)CNC(=O)c1cc2c3c(c1)C1C=CCC1C(c1ccc(F)cc1)N3CC1CC=CC21 (stereo not drawn)	i	i	i	73.3
CC1=C/C(=N\S(=O)(=O)c2ccccc2)C(C)=CC1=O	i	i	i	i
CC(O)CNC(=O)C1CCN(Cc2ccc(OCc3ccccc3)cc2)CC1 (stereo not drawn)	i	i	i	i
Oc1ccc(/C=N/Nc2ccc(Cl)nn2)c(O)c1O	i	i	i	103.5
COCC(=O)Nc1cc(CNC(=O)c2cccc3ccccc23)cc(C(=O)OC)c1	i	i	i	i
O=C1NC(=O)c2c1cc1ccc3ccccc3c1c2-c1ccccc1	i	i	i	i
SMILES	GPR151 ag	FBW7 act	TEAD-YAP inh	MITF primary
CCc1ccc(C2=CC(c3cccc(OC)c3OC)n3ncnc3N2)cc1 (stereo not drawn)	i	i	i	i
CS(=O)(=O)C1=NN2C(=N)/C(=C\c3ccc(Br)o3)C(=O)N=C2S1	i	i	i	79.4
COc1ccc(-c2nsc3c(N4CCCC4)ncnc23)cc1	i	i	65	i
O=C(NCCc1ccccc1)c1ccc2cncc(-c3ccccc3)c2n1	i	i	47	i
O=C1CC[C@@H](C(=O)N2CCC(Oc3ccc(C(=O)NCCc4ccccc4)cc3)CC2)N1	i	i	40	i
CC(C)c1ccc2nc3sc(C(=O)Nc4nccs4)c(N)c3cc2c1	i	i	66	i
CCc1ccc(/C=C/c2c([N+](=O)[O-])c(=O)n(C)c(=O)n2C)cc1	i	i	44.3	i
O=C(NNC(=S)NC(=O)C(c1ccccc1)c1ccccc1)c1ccccc1O	i	i	86	i
Cc1ccc(CNC(=O)C(=O)NCCc2c[nH]c3ccccc23)cc1	i	i	i	i
COc1ccc(S(=O)(=O)N(CC(=O)Nc2cccc(OC)c2)c2ccc(C)cc2)cc1	i	i	i	i
O=C1/C(=C/c2cccc([N+](=O)[O-])c2)SC(=S)N1CC1CCCO1 (stereo not drawn)	i	i	i	i
COc1ccc(/C=c2\sc3nc(-c4cc(OC)c(OC)c(OC)c4)nn3c2=O)cc1	i	i	i	i
COc1ccc(N2Cc3ccccc3C2=O)cc1	i	i	66	i
CCOC(=O)c1c(NC(=O)CNCCOC)sc2c1CC(C)(C)NC2(C)C	i	i	i	i
Cc1ccc(NC(=O)N(Cc2cc3cc4c(cc3[nH]c2=O)OCCO4)CC2CCCO2)cc1 (stereo not drawn)	i	i	54.7	i
Cc1nn(C)c(C)c1-c1cc(NCCc2ccc(O)cc2)nc(N)n1	i	i	37	i
CC1=NN(c2ccc([N+](=O)[O-])cc2)C(=O)/C1=C\c1ccc(C)o1	i	i	i	80.6
O=C(CSc1nnnn1-c1ccccc1)Nc1cccc(NC(=O)C23CC4CC(CC(C4)C2)C3)c1	i	i	72	i
COc1cccc(OC)c1C(=O)Nc1ccc2c(c1)OCCO2	i	i	i	i
COCCNC(=O)c1ccc2c(c1)N=C(C)c1cc(Cl)ccc1S2	i	i	57.4	i
CCOC(=O)C1=C(C)NC2=C(C(=O)CCC2)C1c1ccc2c(c1)OCO2 (stereo not drawn)	i	i	i	i
Oc1ccc(/C=N/Nc2ncc(Br)cn2)c(O)c1	i	i	i	65.5
COc1ccc(-c2cnc3ccc(NCc4ccc5c(c4)OCO5)nn23)cc1	i	i	35.6	i
COc1ccccc1-c1ccc(=O)n(CC(=O)NCc2ccccc2)n1	i	i	i	i
COc1ccc(CN2CCN(Cc3ccccn3)CC2)cc1	i	i	i	i
SMILES	GPR151 ag	FBW7 act	TEAD-YAP inh	MITF primary
CC(c1ccccc1)N1COc2c(cc(Cl)c3cccnc23)C1 (stereo not drawn)	i	i	48	64
COc1cc(C(=O)Nc2ncc(Cc3ccc(Cl)cc3)s2)cc(OC)c1OC	i	i	58	i
O=C1NC(=O)N(c2cccc(Cl)c2)C(=O)/C1=C/c1ccc(I)o1	i	i	i	67
Cc1ccc(S(=O)(=O)NC(=O)Nc2c3c(nn2C(C)(C)C)CSC3)cc1	i	i	i	i
O=C(CCCc1ccccc1)Nc1ccc(O)cc1C(=O)O	i	i	i	i
CC[n+]1c(-c2ccc(C)cc2)csc1Nc1ccc(NC(C)=O)cc1	i	i	62	i
CC1=Nc2cc(C(=O)NCCN(C)C)ccc2Sc2ccc(Br)cc21	i	i	60.0	i
CCN(CC)CCOC(=O)c1c(C)nc2n(C)c3ccccc3n12	i	i	i	i
Cc1nc2nc(SCC(=O)Nc3cccc(Cl)c3C)nn2c(C)c1Cc1ccccc1F	i	i	i	i
CCOC(=O)c1[nH]c(C)c(C(=O)Nc2ccc(F)cc2C)c1C	i	i	46.8	i
COc1ccc(CC(=O)Nc2nc3c(s2)C(=O)CC(C)(C)C3)cc1	i	i	i	i
COC(=O)c1ccc(Nc2c3c(nc4ccccc24)CCC3)cc1	i	i	46	i
Cc1cccc(NC(c2ccc(F)cc2)c2ccc3cccnc3c2O)n1 (stereo not drawn)	i	i	86	i
CCCc1ccc(-c2ccc(OC(=O)c3ccccc3Cl)cc2)nc1	i	i	70	i
NC(=O)c1oc2ccccc2c1NC(=O)c1ccc(Cl)cc1	i	i	i	i
